Structures can show the parent of a compound that is named as a salt.
Test system: RIVA
Assay: growth inhibition by drug plus 177Lu-lilotomab satetraxetan (1 - RLU/untreated control) (fraction); higher = stronger inhibition
Settings: 177Lu-lilotomab satetraxetan 0.5 ug/ml
Procedure: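 RIVA (RI-1) ABC-DLBCL cells were pretreated or not for 18 h with 0.5 ug/ml 177Lu-lilotomab satetraxetan (600 MBq/mg), washed and seeded (3000 cells/well) on 384-well plates pre-printed with the Selleck Cambridge Cancer Compound library. Viability was read by RealTime-Glo luminescence on days 3-6 after seeding. Effect = 1 - RLU/mean RLU of the 48 untreated no-drug control wells per plate; Bliss score = (M-E)/(1-Fa).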

SMILES: CNNCc1ccc(C(=O)NC(C)C)cc1 [Procarbazine hydrochloride (Matulane)]
- growth inhibition by drug plus 177Lu-lilotomab satetraxetan (10 nM, time (day): 3): 0.542
- growth inhibition by drug plus 177Lu-lilotomab satetraxetan (10 nM, time (day): 4): 0.584
- growth inhibition by drug plus 177Lu-lilotomab satetraxetan (10 nM, time (day): 5): 0.596
- growth inhibition by drug plus 177Lu-lilotomab satetraxetan (10 nM, time (day): 6): 0.607
- growth inhibition by drug plus 177Lu-lilotomab satetraxetan (100 nM, time (day): 3): 0.494
- growth inhibition by drug plus 177Lu-lilotomab satetraxetan (100 nM, time (day): 4): 0.553
- growth inhibition by drug plus 177Lu-lilotomab satetraxetan (100 nM, time (day): 5): 0.563
- growth inhibition by drug plus 177Lu-lilotomab satetraxetan (100 nM, time (day): 6): 0.554

SMILES: NC(=O)c1ccc2nc(-c3ccc(Oc4ccc(Cl)cc4)cc3)[nH]c2c1
- growth inhibition by drug plus 177Lu-lilotomab satetraxetan (10 nM, time (day): 3): 0.4
- growth inhibition by drug plus 177Lu-lilotomab satetraxetan (10 nM, time (day): 4): 0.51
- growth inhibition by drug plus 177Lu-lilotomab satetraxetan (10 nM, time (day): 5): 0.52
- growth inhibition by drug plus 177Lu-lilotomab satetraxetan (10 nM, time (day): 6): 0.516
- growth inhibition by drug plus 177Lu-lilotomab satetraxetan (100 nM, time (day): 3): 0.455
- growth inhibition by drug plus 177Lu-lilotomab satetraxetan (100 nM, time (day): 4): 0.517
- growth inhibition by drug plus 177Lu-lilotomab satetraxetan (100 nM, time (day): 5): 0.523
- growth inhibition by drug plus 177Lu-lilotomab satetraxetan (100 nM, time (day): 6): 0.501

SMILES: C[C@]12CC[C@H](O)CC1=CC[C@@H]1[C@@H]2CC[C@]2(C)C(c3cccnc3)=CC[C@@H]12 [Abiraterone (CB-7598)]
- growth inhibition by drug plus 177Lu-lilotomab satetraxetan (10 nM, time (day): 3): 0.487
- growth inhibition by drug plus 177Lu-lilotomab satetraxetan (10 nM, time (day): 4): 0.574
- growth inhibition by drug plus 177Lu-lilotomab satetraxetan (10 nM, time (day): 5): 0.591
- growth inhibition by drug plus 177Lu-lilotomab satetraxetan (10 nM, time (day): 6): 0.595
- growth inhibition by drug plus 177Lu-lilotomab satetraxetan (100 nM, time (day): 3): 0.305
- growth inhibition by drug plus 177Lu-lilotomab satetraxetan (100 nM, time (day): 4): 0.41
- growth inhibition by drug plus 177Lu-lilotomab satetraxetan (100 nM, time (day): 5): 0.407
- growth inhibition by drug plus 177Lu-lilotomab satetraxetan (100 nM, time (day): 6): 0.425

SMILES: O=c1oc2c(O)c(O)cc3c(=O)oc4c(O)c(O)cc1c4c23 [Ellagic acid]
- growth inhibition by drug plus 177Lu-lilotomab satetraxetan (10 nM, time (day): 3): 0.371
- growth inhibition by drug plus 177Lu-lilotomab satetraxetan (10 nM, time (day): 4): 0.481
- growth inhibition by drug plus 177Lu-lilotomab satetraxetan (10 nM, time (day): 5): 0.517
- growth inhibition by drug plus 177Lu-lilotomab satetraxetan (10 nM, time (day): 6): 0.531
- growth inhibition by drug plus 177Lu-lilotomab satetraxetan (100 nM, time (day): 3): 0.323
- growth inhibition by drug plus 177Lu-lilotomab satetraxetan (100 nM, time (day): 4): 0.399
- growth inhibition by drug plus 177Lu-lilotomab satetraxetan (100 nM, time (day): 5): 0.402
- growth inhibition by drug plus 177Lu-lilotomab satetraxetan (100 nM, time (day): 6): 0.388

SMILES: COc1ccc(-c2oc3cc(OC)ccc3c2C(=O)c2ccc(C#N)cc2)cc1
- growth inhibition by drug plus 177Lu-lilotomab satetraxetan (10 nM, time (day): 3): 0.441
- growth inhibition by drug plus 177Lu-lilotomab satetraxetan (10 nM, time (day): 4): 0.559
- growth inhibition by drug plus 177Lu-lilotomab satetraxetan (10 nM, time (day): 5): 0.571
- growth inhibition by drug plus 177Lu-lilotomab satetraxetan (10 nM, time (day): 6): 0.572
- growth inhibition by drug plus 177Lu-lilotomab satetraxetan (100 nM, time (day): 3): 0.391
- growth inhibition by drug plus 177Lu-lilotomab satetraxetan (100 nM, time (day): 4): 0.503
- growth inhibition by drug plus 177Lu-lilotomab satetraxetan (100 nM, time (day): 5): 0.507
- growth inhibition by drug plus 177Lu-lilotomab satetraxetan (100 nM, time (day): 6): 0.483
